Compound activity (PubChem)
Chronic BCR inh = qHTS Assay to Find Inhibitors of Chronic Active B-Cell Receptor Signaling | ABC-DLBCL IkBa-CBG/CBR reporter, luminescence ratio, 4 h | Potency, µM (titrated, usually from 46.1 µM), inactives show at the highest dose activity change, negative = inhibition, usual class: inhibitors | actives 0.05% (n = 340,000) | AID 493014, 2011; active means well fitted inhibition curve with a large enough effect in the signal ratio, with a control signal flat, not every such curve was filed as active; inconclusive means small, poorly fitted or top-dose-only effect, or effect the other way, or a change in a side signal; the % refers to the signal ratio;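 further: potency means the concentration at half of the fitted maximal effect; plate controls were basal doxycycline-induced cells for no effect and cells given 10 µM MG132 for full effect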
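TMD8 human ABC-DLBCL cells with doxycycline-inducible IκBα–green luciferase fusion and unfused red luciferase, in 0.5% FBS medium; compounds up to 46 uM, 4 h at 37C. Green/red luminescence ratio, filter-overlap corrected, fitted to concentration-response curves.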
RXFP1 antagonist = qHTS Assay for Antagonists of the Relaxin Receptor RXFP1; AID 1259400, 2018; HEK293-RXFP1, relaxin-stimulated cAMP HTRF, 30 min; stronger effect = lower value; actives 0.59% (n = 350,000); Relaxin receptor 1 (Homo sapiens), Q9HBX9; activity change, negative = inhibition, % at 57.5 µM;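 active means activity change of -60% or lower, but not beyond a set lower limit; inconclusive means change between -60% and -40%, or beyond the set limit; inactive means change above -40%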
B2AR arrestin = qHTS assay of beta-arrestin-biased ligands of beta2-adrenergic receptor | Potency, µM (highest dose often 46.1 µM), without a hit: top-dose activation, hits mostly activators | AID 492947, 2010 | actives 0.02% (n = 330,000) | beta-arrestin recruitment to beta2AR, cell-based reporter | Beta-2 adrenergic receptor (Homo sapiens), P07550;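 further: potency means the concentration at half of the fitted maximal effect; 0% = DMSO controls and full agonism = EC100 isoproterenol or metaproterenol; nearly all actives have a fitted effect of over 65% in size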
Target sequence (P07550 whole entry, looked up): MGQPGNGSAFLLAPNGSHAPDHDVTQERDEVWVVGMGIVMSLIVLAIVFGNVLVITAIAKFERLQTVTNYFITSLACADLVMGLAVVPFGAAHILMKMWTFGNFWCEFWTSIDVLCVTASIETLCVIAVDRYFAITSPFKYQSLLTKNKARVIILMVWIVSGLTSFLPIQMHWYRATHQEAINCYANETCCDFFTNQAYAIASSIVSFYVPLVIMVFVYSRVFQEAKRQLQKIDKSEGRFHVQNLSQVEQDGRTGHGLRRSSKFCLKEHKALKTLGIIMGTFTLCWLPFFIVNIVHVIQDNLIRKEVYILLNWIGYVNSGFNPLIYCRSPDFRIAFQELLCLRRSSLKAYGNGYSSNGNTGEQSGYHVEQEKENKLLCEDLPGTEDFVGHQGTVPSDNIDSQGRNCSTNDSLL
RXFP1 ag = qHTS Assay for Agonists of the Relaxin Receptor RXFP1; HEK293T-RXFP1 cAMP TR-FRET, 30 min; response scale: percent of porcine relaxin response, buffer zero; Potency, µM (highest dose often 57.5 µM), inactives show top-dose activation, hits mostly activators; actives 0.3% (n = 370,000); Relaxin receptor 1 (Homo sapiens), Q9HBX9; further: potency means the concentration at half of the fitted maximal effect; nearly all actives have a fitted effect of over 60% in size
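cAMP rise read by TR-FRET after 30 min, 37C compound exposure (up to 58 uM) in RXFP1-transfected HEK293 cells with Ro 20174 present. EC50 from Hill-equation fits, with 29 nM porcine relaxin as 100% and buffer as basal.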
* marks the source's active call; other numbers are inactive results; ? = inconclusive; nt = no result given; ! = not confirmed by another sample. A selection: hits, their analogues and other compounds. The true share with any hit is near 0.59%. Unless noted, the call rests on the fitted dose curve; in most records, active means well fitted activation curve with a large enough effect; inconclusive means small, poorly fitted or top-dose-only effect; inactive means flat fitted curve, though single readings scatter. Unless noted, on the % scale 0 is the no-effect control and ±100 the full control effect.

SMILES	Chronic BCR inh	RXFP1 antagonist	B2AR arrestin	RXFP1 ag
CC[C@@]1(O)C(=O)OCc2c1cc1n(c2=O)Cc2cc3c(NC(=O)CN)cccc3nc2-1	?	6	0%	14µM*
CN(C)c1ccc(/C=C/C=C/c2sc3ccccc3[n+]2C)cc1	?	?	0%	-17%
COc1cc(CC(C)N)c(OC)cc1C (stereo not drawn)	nt	-6	nt	nt
CC(C)n1c(O)c(C2c3cc(Cl)ccc3Oc3[nH]c(=O)n(C(C)C)c(=O)c32)c(=O)[nH]c1=O (stereo not drawn)	?	-84*	0%	1%
O=C1NC(=O)N(Cc2ccco2)C(=O)/C1=C\c1cccn1CCOc1ccc(Cl)cc1	?	?	0%	-3%
O=[N+]([O-])/C=C/c1c(Cl)cccc1Cl	nt	-67*	nt	nt
CCCCCCCSc1cc(OC)c(CCNC)cc1OC	?	-70*	-1%	0%
COc1ccc(N2C(=O)/C(=C/C=C/c3ccccc3[N+](=O)[O-])C(=O)NC2=S)cc1	8%	-77*	0%	1%
CC(Cc1ccccc1)NCCCCl (stereo not drawn)	nt	-7	nt	nt
Oc1cc(Cl)ccc1Oc1ccc(Cl)cc1Cl	nt	-77*!	nt	nt
COCc1nnc(NC(=O)c2cc3ccccc3o2)s1	?	-3	-1%	2%
COc1cc(OC)c(OC)cc1/C=C1/C(=O)NC(=O)N(Cc2ccccc2)C1=O	-1%	-64*	3%	0%
CCC(C)C(C)(COC(N)=O)COC(N)=O (stereo not drawn)	nt	3	nt	nt
CC[C@H](OC(C)=O)C(C[C@H](C)NC)(c1ccccc1)c1ccccc1	nt	-22	nt	nt
O=c1[nH]c(=S)[nH]c(O)c1N=Nc1ccc(S(=O)(=O)N2CCc3ccccc32)cc1	8%	-100*	-1%	0%
O=C1OC(CCN2CCCCC2)OC1(c1ccccc1)c1ccccc1 (stereo not drawn)	nt	21	nt	nt
O=C(O)c1cccc(N=Nc2c(O)[nH]c(=O)[nH]c2=O)c1	?	6	-1%	9%
COc1cc(OC)c(OC)cc1/C=C1\C(=O)NC(=O)N(Cc2ccccc2)C1=O	12%	-9	0%	1%
O=[N+]([O-])c1cc(Cl)c2cccnc2c1O	11µM*	-23	0%	0%
CCCCCSc1cc(OC)c(CCNC)cc1OC	-3%	-27	0%	-1%
c1ccc(N2CCNCC2)cc1	nt	17	nt	nt
CC[n+]1c(-c2ccccc2)c2cc(N)ccc2c2ccc(N)cc21	nt	-85*!	nt	nt
CC(C)c1ccc(N=Nc2c(O)[nH]c(=O)[nH]c2=O)cc1	17%	0	-1%	-1%
CCOC(C(=O)OCCN(C)C)(c1ccccc1)c1ccccc1	nt	-6	nt	nt
Cc1cccc(OCCn2cccc2/C=C2/C(=O)NC(=O)N(Cc3ccco3)C2=O)c1	10%	-68*	-1%	1%
SMILES	Chronic BCR inh	RXFP1 antagonist	B2AR arrestin	RXFP1 ag
O=C1C=CC(=O)C2C1C1(Cl)C(Cl)=C(Cl)C2(Cl)C1(Cl)Cl (stereo not drawn)	nt	-95*	nt	nt
Oc1ccc(Cl)cc1Cc1ccccc1	nt	-82*!	nt	nt
CC1(C)CC/C(=C\c2ccc(Cl)cc2)C1(O)Cn1cncn1 (stereo not drawn)	nt	-35	nt	nt
CC[N+]1(CC)CCC(OC(=O)C(O)(c2ccccc2)c2ccccc2)C1 (stereo not drawn)	nt	10	nt	nt
Fc1ccccc1CNCCc1c[nH]c2ccccc12	0%	-14	0%	0%
Nc1c(C(=O)OC2CCCCC2)c2nc3ccccc3nc2n1CC1CCCO1 (stereo not drawn)	3%	-62*	0%	2%
O=C1OCc2cc(N=Nc3c(O)[nH]c(=O)[nH]c3=O)ccc21	?	9	-1%	10µM*
COc1ccc(C2=NCC(=S)Nc3ccc(Cl)cc32)cc1OC	nt	0	nt	nt
CC(C)(N)Cc1ccccc1Cl	nt	20	nt	nt
CC(C)N1C(=O)/C(=C/C=C/c2ccco2)C(=O)N(Cc2ccco2)C1=O	-3%	-77*	3%	0%
CC(C)c1nnc(NC(=O)c2nc(S(=O)(=O)Cc3ccccc3)ncc2Cl)s1	?	-72*!	-1%	-1%
NC(N)=Nc1ccc2[nH]c3c(c2c1)C[C@@]1(O)[C@H]2Cc4ccc(O)c5c4[C@@]1(CCN2CC1CC1)[C@H]3O5	23µM*	nt	0%	2%
CCN(C(=O)CN1CC=C(c2ccccc2)CC1)c1c(N)n(Cc2ccccc2)c(=O)[nH]c1=O	-3%	-61*	0%	0%
C[C@]12Cc3cn[nH]c3C[C@@H]1CC[C@@H]1[C@@H]2CC[C@@]2(C)[C@H]1CC[C@]2(C)O	nt	-31	nt	nt
COc1ccc(/C=C2/C(=O)N(Cc3ccco3)C(=O)N(C(C)C)C2=O)cc1	0%	-10	-1%	2%
Cc1ccc(/C=C2/C(=O)NC(=O)N(CCc3ccc(F)cc3)C2=O)o1	6%	-73*	-1%	4%
CCOc1ccc(-c2cc(C)[n+](CCO)c(-c3ccc(OCC)cc3)c2)cc1	?	-6	0%	26%
OC12ONC(c3ccccn3)C1N1CCC2CC1 (stereo not drawn)	?	11	18µM*	2%
CC(=O)c1c(O)n(-c2cccc(Cl)c2)c(=O)[nH]c1=O (tested in a mixture with another compound)	5%	2	0%	-1%
O=C1NC(=O)N(Cc2ccco2)C(=O)/C1=C/c1ccc(-c2cccc([N+](=O)[O-])c2)o1	7%	-67*	0%	2%
O=C(O)COc1ccc(Cl)cc1Cl	nt	2	nt	nt
ClCCN1CCCC1	nt	2	nt	nt
CCOC(=O)C1(c2ccccc2)CCN(CCc2ccc(N)cc2)CC1	nt	-13	nt	nt
CCCOP(=O)(OCCC)C(NC(=O)c1cc(OC)c(OC)c(OC)c1)c1ccccc1 (stereo not drawn)	-5%	0	0%	-1%
Cc1ccc(-c2c(C)n3c4c(=O)n(C)c(=O)n(C)c4nc3n2CCO)cc1	-1%	-9	nt	?
SMILES	Chronic BCR inh	RXFP1 antagonist	B2AR arrestin	RXFP1 ag
C[C@H](N)C(=O)c1ccccc1	nt	14	nt	nt
O=c1[nH]c(=S)[nH]c(O)c1N=Nc1ccc(SC(F)F)cc1	?	-71*	0%	12%
O=C1NC(=O)C(=Cc2ccc(N3CCN(C(=O)c4ccccc4)CC3)c([N+](=O)[O-])c2)C(=O)N1	?	-75*	0%	-1%
CCCCN(CC)C(=O)CSc1nc2n[nH]c(C)c2c(=N)n1-c1cccc(Cl)c1	?	-15	nt	0%
CCN1C(=O)C(=C2C=C(C)N(Cc3ccco3)C(C)=C2)C(=O)N(CC)C1=S	5%	19	-1%	28µM*
CC(=O)NC1CCSC1=O (stereo not drawn)	nt	-2	nt	nt
CN(C)c1ccc(/C=C/c2cc[n+](C)c3ccccc23)cc1	2%	-95*!	4%	-8%
